According to PubChem BioAssay (NCATS):
Records with an inconclusive call do not appear. Calls of active or inactive are those of the source. The call rests on the fitted dose curve; in most records, active means well fitted curve in the direction sought with a large enough effect; inconclusive means small, poorly fitted or top-dose-only effect, or another doubt; inactive means no such curve, though single readings can be large; an effect the other way counts as inactive or inconclusive.

What was measured:
CRL-7250 = normal cell line; test: Cytotoxic Profiling of Annotated Libraries Using Quantitative High-Throughput Screening (AID 1296008); conditions: Five cell lines viability, CellTiter-Glo ATP luminescence, 48-72 h; max response: active compounds read low; further: nearly all actives have a fitted effect of over 60% in size; on max response: on the % scale 0 is the no-effect control and ±100 the full control effect
Summary of the method: (§1)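 Cytotoxicity was measured as CellTiter-Glo ATP luminescence, read after 10 min at room temperature. Compound treatment of the cells lasted 48 or 72 hr at 37 degrees Celsius in a qHTS format.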

HaCat [1] = test: as above; conditions: Five cell lines viability, CellTiter-Glo ATP luminescence, 48-72 h; max response: active compounds read low
Summary of the method: as §1

KB-3-1 = test: as above; conditions: Five cell lines viability, CellTiter-Glo ATP luminescence, 48-72 h; max response: active compounds read low
Summary of the method: as §1

NIH3T3 [2] = test: as above; conditions: Five cell lines viability, CellTiter-Glo ATP luminescence, 48-72 h; max response: active compounds read low
Summary of the method: as §1

HACAT [3] = test: qHTS assay to identify novel small-molecules to repurpose for Merkel cell carcinoma treatment (AID 1296009); conditions: MCC and control cell lines, CellTiter-Glo viability, 72 h; at 44.8 µM (top of the series) unless noted; further: nearly all actives have a fitted effect of over 60% in size
Summary of the method: (§2)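 Cell viability, measured as CellTiter-Glo luminescence, was normalized between DMSO and no-cell wells. The cells had been exposed to 8- or 11-point compound dilutions for 72 hr at 37 degree celsius.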

C33A = test: Primary qHTS to identify gynecologic anti-cancer compounds using libraries of approved drugs and bioactive compounds (AID 1345084); conditions: Gynecologic cancer cell panel viability, ATPlite luminescence, 48 h; series mostly up to 57.5 µM; further: on the % scale 0 is the no-effect control and ±100 the full control effect; nearly all actives have a fitted effect of over 55% in size
Summary of the method: (§3)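 Cells, 1,000 per well, were allowed to settle for 16 h at 37 C before compound addition. Five concentrations were tested for 48 h, and viability was read by ATPlite luminescence after 15 min at room temperature.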

CAOV3 = test: as above; conditions: Gynecologic cancer cell panel viability, ATPlite luminescence, 48 h; series mostly up to 57.5 µM
Summary of the method: as §3

CASKI = test: as above; conditions: Gynecologic cancer cell panel viability, ATPlite luminescence, 48 h; series mostly up to 57.5 µM
Summary of the method: as §3

Es-2 = test: as above; conditions: Gynecologic cancer cell panel viability, ATPlite luminescence, 48 h; series mostly up to 57.5 µM
Summary of the method: as §3

HeLa = test: as above; conditions: Gynecologic cancer cell panel viability, ATPlite luminescence, 48 h; series mostly up to 57.5 µM
Summary of the method: as §3

Hek293T [4] = test: as above; conditions: Gynecologic cancer cell panel viability, ATPlite luminescence, 48 h, control line for the selectivity index; series mostly up to 57.5 µM
Summary of the method: as §3

JEG-3 = test: as above; conditions: Gynecologic cancer cell panel viability, ATPlite luminescence, 48 h; series mostly up to 57.5 µM
Summary of the method: as §3

NIH3T3 [5] = test: qHTS assay to identify novel small-molecules to repurpose for Merkel cell carcinoma treatment (AID 1296009); conditions: MCC and control cell lines, CellTiter-Glo viability, 72 h; at 44.8 µM (top of the series) unless noted; further: nearly all actives have a fitted effect of over 60% in size
Summary of the method: as §2

HEK293T [6] = test: as above; conditions: MCC and control cell lines, CellTiter-Glo viability, 72 h; at 44.8 µM (top of the series) unless noted
Summary of the method: as §2

CC(C)C1C(OC(=O)/C=C/c2ccccc2)CC2(C)OC2CCC2(C)OC2C1O (configuration not stated)
inactive: outcome (CRL-7250) | outcome (HaCat [1]) | max response (KB-3-1) 9.34% | max response (NIH3T3 [2]) -5.79% | outcome (HACAT [3]) | Potency (C33A) | Potency (CAOV3) | outcome (CASKI) | Potency (Es-2) | Potency (HeLa) | Potency (Hek293T [4]) | Potency (JEG-3)

Nc1c(-c2ccccc2)nc(Cl)c2c(O)n[nH]c(=O)c12
inactive: outcome (CRL-7250) | outcome (HaCat [1]) | max response (KB-3-1) 9.61% | outcome (NIH3T3 [2]) | outcome (HACAT [3]) | outcome (NIH3T3 [5]) | Potency (C33A) | Potency (CAOV3) | outcome (CASKI) | Potency (Es-2) | Potency (HeLa) | Potency (Hek293T [4]) | Potency (JEG-3)

CCC(C)/C=C(C)/C=C/C1=CC2=C(Cl)C(=O)C(C)(O)C(=O)C2(O)C(OC)O1 (configuration not stated)
inactive: max response (CRL-7250) -11.8% | outcome (HaCat [1]) | outcome (KB-3-1) | outcome (NIH3T3 [2]) | outcome (HACAT [3]) inactive [at 17.4 µM] | outcome (NIH3T3 [5]) inactive [at 17.4 µM] | Potency (C33A) | outcome (CASKI) | Potency (HeLa) | Potency (Hek293T [4]) | Potency (JEG-3)

C[C@H]1[C@H](C)C[C@@H](C(=O)O)C2CC[C@]3(C)C(=CC[C@@H]4[C@@]5(C)CC[C@H](O)C(C)(C)[C@@H]5CC[C@]43C)[C@@H]21 (some centres not stated)
inactive: max response (CRL-7250) -4.25% | outcome (HaCat [1]) | max response (KB-3-1) 8.63% | outcome (NIH3T3 [2]) | outcome (HACAT [3]) | outcome (NIH3T3 [5]) | Potency (C33A) | Potency (CAOV3) | outcome (CASKI) | Potency (Es-2) | Potency (HeLa) | Potency (Hek293T [4]) | Potency (JEG-3)

C[C@@H]1CC[C@]2(C(=O)O[C@@H]3O[C@H](CO[C@@H]4O[C@H](CO)[C@@H](O[C@@H]5O[C@@H](C)[C@H](O)[C@@H](O)[C@H]5O)[C@H](O)[C@H]4O)[C@@H](O)[C@H](O)[C@H]3O)CC[C@]3(C)C(=CCC4[C@@]5(C)C[C@@H](O)[C@H](O)[C@@](C)(CO)C5CC[C@]43C)C2[C@H]1C (some centres not stated)
inactive: max response (CRL-7250) -0.89% | outcome (HaCat [1]) | max response (KB-3-1) 3.97% | max response (NIH3T3 [2]) 1.43% | outcome (HACAT [3]) inactive [at 9.27 µM] | activity change, negative = cytotoxicity (C33A) -0.2% [at 11.6 µM] | activity change, negative = cytotoxicity (CASKI) 20.3% [at 11.6 µM] | activity change, negative = cytotoxicity (Es-2) -3.91% [at 11.6 µM] | activity change, negative = cytotoxicity (HeLa) 11% [at 11.6 µM] | activity change, negative = cytotoxicity (Hek293T [4]) -0.706% [at 11.6 µM] | activity change, negative = cytotoxicity (JEG-3) 0.915% [at 11.6 µM]

C[C@@H]1CC[C@]2(C(=O)O[C@@H]3O[C@H](CO[C@@H]4O[C@H](CO)[C@@H](O)[C@H](O)[C@H]4O)[C@@H](O)[C@H](O)[C@H]3O)CC[C@]3(C)C(=CCC4[C@@]5(C)CC[C@H](O)[C@](C)(C(=O)O)C5CC[C@]43C)[C@@H]2[C@]1(C)O (some centres not stated)
inactive: outcome (CRL-7250) | outcome (HaCat [1]) | max response (KB-3-1) 2.71% | max response (NIH3T3 [2]) -11.7% | outcome (HACAT [3]) inactive [at 9.27 µM] | activity change, negative = cytotoxicity (C33A) -1.83% [at 11.6 µM] | activity change, negative = cytotoxicity (CAOV3) 5.32% [at 11.6 µM] | activity change, negative = cytotoxicity (CASKI) 3.63% [at 11.6 µM] | activity change, negative = cytotoxicity (Es-2) 6.01% [at 11.6 µM] | activity change, negative = cytotoxicity (HeLa) 4.82% [at 11.6 µM] | activity change, negative = cytotoxicity (Hek293T [4]) 10.6% [at 11.6 µM] | activity change, negative = cytotoxicity (JEG-3) 0.0588% [at 11.6 µM]

Oc1ccc(CC2NCCc3cc(O)c(O)cc32)cc1 (configuration not stated)
inactive: max response (CRL-7250) 4.94% | max response (HaCat [1]) 1.1% | max response (KB-3-1) 1.59% | outcome (NIH3T3 [2]) | Potency (C33A) | Potency (CAOV3) | outcome (CASKI) | Potency (Es-2) | Potency (HeLa) | Potency (Hek293T [4]) | Potency (JEG-3)

COc1cc(/C=C/C(=O)O[C@@H]2O[C@H](CO)[C@@H](O)[C@H](O)[C@H]2O)ccc1O
inactive: max response (CRL-7250) 2.76% | max response (HaCat [1]) 3.8% | max response (KB-3-1) -1.87% | max response (NIH3T3 [2]) 0.679% | outcome (HEK293T [6]) | Potency (C33A) | Potency (CAOV3) | outcome (CASKI) | Potency (Es-2) | Potency (HeLa) | Potency (Hek293T [4]) | Potency (JEG-3)

O=C(O)CC1CCC(c2ccc(NC(=O)c3nnc(Nc4ccc(F)c(F)c4)o3)cc2)CC1 (configuration not stated)
inactive: max response (CRL-7250) 1.15% | outcome (HaCat [1]) | outcome (KB-3-1) | outcome (NIH3T3 [2]) | outcome (HACAT [3]) | outcome (NIH3T3 [5]) | Potency (C33A) | Potency (CAOV3) | outcome (CASKI) | Potency (Es-2) | Potency (HeLa) | Potency (Hek293T [4]) | Potency (JEG-3)

O=C(OC(C(F)(F)F)C(F)(F)F)N1CCN(Cc2cccc(Oc3ccccc3)c2)CC1
inactive: outcome (CRL-7250) | outcome (HaCat [1]) | max response (KB-3-1) -5.42% | max response (NIH3T3 [2]) 4.82% | outcome (HACAT [3]) | Potency (C33A) | Potency (CAOV3) | outcome (CASKI) | Potency (Es-2) | Potency (HeLa) | Potency (Hek293T [4]) | Potency (JEG-3)

CC1=COC(OC2OC(CO)C(O)C(O)C2O)C2C(CO)CC(OC(=O)/C=C/c3ccc(O)cc3)C12 (configuration not stated)
inactive: max response (CRL-7250) 0.792% | max response (HaCat [1]) 1.84% | outcome (KB-3-1) | outcome (NIH3T3 [2]) | outcome (NIH3T3 [5]) inactive [at 17.4 µM] | Potency (C33A) | Potency (CAOV3) | outcome (CASKI) | Potency (Es-2) | Potency (HeLa) | Potency (Hek293T [4]) | Potency (JEG-3)
